{"source": "PubChem BioAssay", "data": [{"target": "Fibroblast growth factor 2 (Homo sapiens) (UniProt P09038)", "sequence (P09038 whole entry, looked up)": "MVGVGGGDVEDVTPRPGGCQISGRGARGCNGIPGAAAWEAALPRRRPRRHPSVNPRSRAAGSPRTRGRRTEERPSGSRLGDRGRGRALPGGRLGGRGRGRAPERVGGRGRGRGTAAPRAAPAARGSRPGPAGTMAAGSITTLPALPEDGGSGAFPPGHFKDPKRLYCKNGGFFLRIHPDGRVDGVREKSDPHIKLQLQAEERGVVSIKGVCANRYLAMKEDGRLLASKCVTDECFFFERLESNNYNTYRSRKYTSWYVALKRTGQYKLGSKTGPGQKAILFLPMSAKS", "test": "basic fibroblast growth factor binding to printed compounds – biochemical, small-molecule microarray, 635/667 nm fluorescence, primary screen (AID 1133)", "conditions": "FGF2, fluorescence 635/667, higher = more signal", "values": [{"smiles": "C=CCN1C(=O)[C@]2(O[C@H](CCO)[C@@H]([Si](C)(C)c3ccc(OC)cc3)[C@@H]2C)c2cc(N3C(=O)c4cccc5cccc3c45)ccc21", "composite z-score": 0.65}, {"smiles": "C=CCN1C(=O)[C@]2(O[C@H](CCO)[C@@H]([Si](C)(C)c3ccc(OC)cc3)[C@@H]2C)c2cc(N3CCCCC3=O)ccc21", "composite z-score": 0.361}, {"smiles": "CN1C(=O)C2C=CC(C(O)c3ccc(-c4ccccc4)s3)N(N(c3ccccc3)c3ccccc3)C2C1=O", "note": "(stereo unspecified)", "composite z-score": -0.314}, {"smiles": "COc1cc(OC)c(C(O)C2C=CC3C(=O)NC(=O)C3N2Nc2ccc(Cl)cc2Cl)cc1Br", "note": "(stereo unspecified)", "composite z-score": 0.518}, {"smiles": "CCOC(=O)C[C@H]1[C@H](OC(=O)c2cc3ccccc3oc2=O)[C@@H](NC(=O)Cc2ccc(OC)cc2)c2cc(OCCCO)ccc2N1C(=O)c1ccccc1", "composite z-score": 0.382}, {"smiles": "COc1ccc(C(O)C2C=CC3C(=O)N(c4ccccc4)C(=O)C3N2Nc2ccccc2F)cc1OCc1ccccc1", "note": "(stereo unspecified)", "composite z-score": -0.179}, {"smiles": "CN1C(=O)C2C=CC(C(O)Cc3ccccc3)N(Nc3ccccc3)C2C1=O", "note": "(stereo unspecified)", "composite z-score": -0.408}, {"smiles": "O=C1O[C@H](c2ccccc2)[C@H](c2ccccc2)N2[C@H]1[C@@H](C(=O)Nc1nc3ccccc3s1)[C@]1(C(=O)Nc3ccc(C#CC4(O)CCCCCC4)cc31)[C@H]2c1ccc(OCCO)cc1", "composite z-score": 1.39}, {"smiles": "C[N+](C)(C)CCCC[C@@H]1NC(=O)[C@@H]2C[C@H](C(=O)NCCCCCN)[C@H](c3cccc(OCCO)c3)N2C1=O", "composite z-score": 0.175}, {"smiles": "CCCCCCC#C[Si](O[C@H](c1ccccc1)c1cn([C@H](CO)Cc2ccccc2)nn1)(C(C)C)C(C)C", "composite z-score": -0.489}, {"smiles": "COC(=O)[C@@]1(Cc2ccc(F)cc2)[C@@H]2[C@@H](CC(=O)[C@H]2CC(=O)C(=O)N(C)C)CN1C(=O)c1ccccc1", "composite z-score": -0.213}]}]}
